# According to publication PMC5540273 (PLoS ONE, 2017):
# Experiments:
# Settings in all cases: concentration: 1 μM,replicates: in singlicate; n = 1
# CDK8 = tested on: CDK8
# CDK9 = tested on: CDK9
# CDKL1 = tested on: CDKL1
# CDKL2 = tested on: CDKL2
# CDKL3 = tested on: CDKL3
# CDKL5 = tested on: CDKL5
# CHEK1 = tested on: CHEK1
# CHEK2 = tested on: CHEK2
# CIT = tested on: CIT
# CLK1 = tested on: CLK1
# CLK2 = tested on: CLK2
# CLK3 = tested on: CLK3
# CLK4 = tested on: CLK4
# CSF1R-autoinhibited = tested on: CSF1R-autoinhibited
# CSF1R = tested on: CSF1R
# CSK = tested on: CSK
# CSNK1A1L = tested on: CSNK1A1L
# CSNK1A1 = tested on: CSNK1A1
# CSNK1D = tested on: CSNK1D
# CSNK1E = tested on: CSNK1E
# 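Also: KINOMEscan kinase panel screen.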
Compound,%Inh (CDK8) [%],%Inh (CDK9) [%],%Inh (CDKL1) [%],%Inh (CDKL2) [%],%Inh (CDKL3) [%],%Inh (CDKL5) [%],%Inh (CHEK1) [%],%Inh (CHEK2) [%],%Inh (CIT) [%],%Inh (CLK1) [%],%Inh (CLK2) [%],%Inh (CLK3) [%],%Inh (CLK4) [%],%Inh (CSF1R-autoinhibited) [%],%Inh (CSF1R) [%],%Inh (CSK) [%],%Inh (CSNK1A1L) [%],%Inh (CSNK1A1) [%],%Inh (CSNK1D) [%],%Inh (CSNK1E) [%]
CCn1c(-c2nonc2N)nc2cncc(Br)c21 [SB-738004],50,4,2,0,0,0,0,41,0,22,77,9,37,95.1,5,11,0,12,13,19
Cc1nnc(-c2ccc3occ(-c4ccc(S(C)=O)cc4)c3n2)o1 (centres unmarked),0,0,24,0,0,0,0,1,0,0,19,0,0,0,1,0,6,0,0,0
O=C(Nc1cccc(C(F)(F)F)c1)c1cccc(Oc2ccc3nccn3n2)c1,0,0,14,18,0,3,0,0,13,7,0,0,4,16,100,0,0,0,11,0
Cc1cccc2c(-c3ccncc3)c(-c3ccc(F)cc3)nn12.Cl [GW461487],25,0,12,8,0,0,0,0,90,17,0,3,0,4,0,0,22,51,93.3,84
Cn1ccc2ncnc(Oc3ccc(NC(=O)Nc4cccc(C(F)(F)F)c4)c(F)c3)c21,100,24,62,45,7,0,0,1,78,13,9,4,0,0,99.9,0,0,39,22,13
Cc1ccn2nc(-c3ccc(F)cc3)c(-c3ccncc3)c2c1.Cl [GW457859],12,0,23,28,0,0,0,43,100,22,0,1,55,25,9,0,35,92.5,96.3,99.6
CNC(=O)c1ccccc1Nc1nc(Nc2cccc(CS(C)(=O)=O)c2)ncc1C.O=CO [GSK1520489],4,0,28,52,0,0,16,86,45,99.3,94.6,86,98.9,90,99.8,95.1,63,46,25,20
C[C@@H](Oc1cc(-n2cnc3ccc(-c4ccncc4)cc32)sc1C(N)=O)c1ccccc1Cl [GSK483724],57,3,16,78,32,0,0,0,98.8,98.2,83,37,97.1,0,14,11,17,0,28,44
COc1cccc(CNC(=O)NC2CCN(c3ccnc(Nc4cc(OC)c(OC)c(OC)c4)n3)C2)c1 (centres unmarked) [GSK1379765],29,0,13,22,0,0,0,14,28,21,0,0,16,29,15,20,16,0,14,18
CCNCC(Cc1ccccc1)NC(=O)c1cc(Br)c(-c2ccnc3[nH]ccc23)s1.Cl.Cl (centres unmarked) [GSK1383280],0,19,17,0,0,0,20,42,73,59,71,47,59,0,55,6,6,0,32,39
